Results: PubChem BioAssay (NCATS)
Values joined by “and” are separate entries in the source; they are usually repeats but may differ in a detail not shown here. Equal values may be shown once. Inconclusive results are not listed. Where a call stands in place of a potency, no number is given. Active and inactive are the calls of the source. Calls come from the whole dose curve; as a rule, active = well fitted curve in the direction sought with a large enough effect; inconclusive = small, poorly fitted or top-dose-only effect, or another doubt; inactive = no such curve, though single readings can be large; an effect the other way counts as inactive or inconclusive.

Experiment: qHTS of pediatric cancer cell lines to identify multiple opportunities for drug repurposing: Confirmatory screen for MG 63 (6-TG R) cells (AID 1347119); note: nearly all actives have a fitted effect of over 55% in size
Settings: MG-63 (6-TG resistant) osteosarcoma viability; series mostly up to 45.9 µM
Summary of the method: (§1)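 Cells (500-1,000/well) rested 5 h, then received compounds for 48 h; metabolically active cells were measured by CellTiter-Glo luminescence. Final concentrations spanned up to 46 µM (MIPE, 11-point) or 0.59 nM-46 µM (NPC, 8-point) in primary screens, 11-point in follow-ups.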
Potency is the fitted concentration of half-maximal effect.

Row | SMILES | Potency
1 | OC[C@H]1O[C@@H](n2cnc3c2NC=NC[C@@H]3O)C[C@H]1O | inactive
2 | CO[C@H]1C=CC=C(C)C(=O)NC2=CC(=O)C(NCCN(C)C)=C(C[C@@H](C)C[C@H](OC)[C@@H](O)[C@@H](C)C=C(C)[C@@H]1OC(N)=O)C2=O | inactive
3 | COc1cc(N2CCC(N3CCN(C)CC3)CC2)ccc1Nc1ncc(Cl)c(Nc2ccccc2S(=O)(=O)C(C)C)n1 | 827 nM (active)
4 | Nc1ncnc2c1ncn2[C@@H]1O[C@@H](CO)[C@H](O)[C@H]1O | inactive
5 | O=C(O)c1ccc(-c2c[nH]c3ncc(-c4ccccc4)cc23)cc1C1CCCC1 | inactive
6 | COc1ccc(-c2nc(N3CCOCC3)c3sc(CN(C)c4ncc(C(=O)NO)cn4)cc3n2)cn1 | 928 nM (active)
7 | CC1(C)O[C@H]2C[C@@H]3[C@H]4CCC5=CC(=O)C=C[C@]5(C)[C@@]4(F)[C@@H](O)C[C@]3(C)[C@]2(C(=O)CO)O1 | inactive
8 | CC1(C)S[C@H]2[C@H](NC(=O)[C@@H](N)c3ccc(O)cc3)C(=O)N2[C@@H]1C(=O)O | inactive
9 | CCc1ccc(OCc2ccccc2C(=O)Nc2ccc3nc(C)cc(N)c3c2)cc1 | 4140 nM (active)
10 | CCOc1ccc(Nc2nc(-c3c(C)nc4ccccn34)cs2)cc1 | 104 nM (active)
11 | COc1cc2ncnc(Nc3ccc(F)c(Cl)c3)c2cc1OCCCN1CCOCC1 | 67600 nM (active)
12 | CC1(C)CCC(CN2CCN(c3ccc(C(=O)NS(=O)(=O)c4ccc(NCC5CCOCC5)c([N+](=O)[O-])c4)c(Oc4cnc5[nH]ccc5c4)c3)CC2)=C(c2ccc(Cl)cc2)C1 | inactive
13 | CN(C)C1CCN(C(=O)c2ccc(NC(=O)Nc3nc(N4CCOCC4)nc(N4CCOCC4)n3)cc2)CC1 | 233 nM (active)
14 | CC[C@]1(O)C[C@@H]2CN(CCc3c([nH]c4ccccc34)[C@@](C(=O)OC)(c3cc4c(cc3OC)N(C)[C@H]3[C@@](O)(C(=O)OC)[C@H](OC(C)=O)[C@]5(CC)C=CCN6CC[C@]43[C@@H]65)C2)C1 | 522 nM (active) and 1.04 µM (active)
15 | CO[C@H]1C(=O)[C@]2(C)[C@@H](OC)C[C@H]3OC[C@@]3(OC(C)=O)[C@H]2[C@H](OC(=O)c2ccccc2)[C@]2(O)C[C@H](OC(=O)[C@H](O)[C@@H](NC(=O)OC(C)(C)C)c3ccccc3)C(C)=C1C2(C)C | 8.3 nM (active)
16 | NC1=N[C@@]2(c3cc(NC(=O)c4ccc(F)cn4)ccc3F)COC[C@@H]2CS1 | inactive
17 | CC1(C)CCC[C@@]2(C)[C@@H]1CC[C@@]1(C)OC(=O)C[C@H]21 | inactive
18 | O=C1c2ccccc2-[n+]2ccc3c([nH]c4ccccc43)c21 | 3290 nM (active)
19 | C=C1C(=O)[C@@]23C(CC[C@@H]1[C@H]2O)[C@@]12CO[C@]3(O)[C@@H](O)[C@@H]1C(C)(C)CC[C@@H]2O (stereo not given in full) | 10400 nM (active)
20 | O=C1C(Cl)=C(NCCN2CCOCC2)C(=O)c2ncccc21 | 1040 nM (active)
21 | CC(C)(C(=O)NCC(F)(F)C(F)(F)F)C(=O)N[C@@H]1C(=O)Nc2ccccc2-c2ccccc21 | inactive
22 | CC(=O)O[C@]1(C(C)=O)CC[C@@H]2[C@@H]3C[C@H](C)C4=CC(=O)CC[C@]4(C)[C@H]3CC[C@@]21C | inactive
23 | CC(C)n1nc(-c2ccc3oc(N)nc3c2)c2c(N)ncnc21 | 46.5 nM (active)

Experiment: qHTS of pediatric cancer cell lines to identify multiple opportunities for drug repurposing: Confirmatory screen for control Hh wild type fibroblast cells (AID 1347121); note: nearly all actives have a fitted effect of over 70% in size
Settings: viability qHTS; series mostly up to 45.9 µM
Summary of the method: as §1

Row | SMILES | Potency
24 | OC[C@H]1O[C@@H](n2cnc3c2NC=NC[C@@H]3O)C[C@H]1O | inactive
25 | CO[C@H]1C=CC=C(C)C(=O)NC2=CC(=O)C(NCCN(C)C)=C(C[C@@H](C)C[C@H](OC)[C@@H](O)[C@@H](C)C=C(C)[C@@H]1OC(N)=O)C2=O | inactive
26 | COc1cc(N2CCC(N3CCN(C)CC3)CC2)ccc1Nc1ncc(Cl)c(Nc2ccccc2S(=O)(=O)C(C)C)n1 | 20.8 µM (active)
27 | O=C(O)c1ccc(-c2c[nH]c3ncc(-c4ccccc4)cc23)cc1C1CCCC1 | inactive
28 | CC1(C)S[C@H]2[C@H](NC(=O)[C@@H](N)c3ccc(O)cc3)C(=O)N2[C@@H]1C(=O)O | inactive
29 | CCc1ccc(OCc2ccccc2C(=O)Nc2ccc3nc(C)cc(N)c3c2)cc1 | 9.27 µM (active)
30 | O=c1cc(-c2ccc(O)cc2)oc2cc(O)cc(O)c12 | inactive
31 | CCOc1ccc(Nc2nc(-c3c(C)nc4ccccn34)cs2)cc1 | inactive
32 | COc1cc2ncnc(Nc3ccc(F)c(Cl)c3)c2cc1OCCCN1CCOCC1 | 47.9 µM (active)
33 | CC1(C)CCC(CN2CCN(c3ccc(C(=O)NS(=O)(=O)c4ccc(NCC5CCOCC5)c([N+](=O)[O-])c4)c(Oc4cnc5[nH]ccc5c4)c3)CC2)=C(c2ccc(Cl)cc2)C1 | inactive
34 | CC[C@]1(O)C[C@@H]2CN(CCc3c([nH]c4ccccc34)[C@@](C(=O)OC)(c3cc4c(cc3OC)N(C)[C@H]3[C@@](O)(C(=O)OC)[C@H](OC(C)=O)[C@]5(CC)C=CCN6CC[C@]43[C@@H]65)C2)C1 | inactive
35 | CO[C@H]1C(=O)[C@]2(C)[C@@H](OC)C[C@H]3OC[C@@]3(OC(C)=O)[C@H]2[C@H](OC(=O)c2ccccc2)[C@]2(O)C[C@H](OC(=O)[C@H](O)[C@@H](NC(=O)OC(C)(C)C)c3ccccc3)C(C)=C1C2(C)C | inactive
36 | NC1=N[C@@]2(c3cc(NC(=O)c4ccc(F)cn4)ccc3F)COC[C@@H]2CS1 | inactive
37 | CC1(C)CCC[C@@]2(C)[C@@H]1CC[C@@]1(C)OC(=O)C[C@H]21 | inactive
38 | NS(=O)(=O)c1cccc2c1C(=O)c1cccc(O)c1C2=O | 2.93 µM (active)
39 | O=C1c2ccccc2-[n+]2ccc3c([nH]c4ccccc43)c21 | 7.37 µM (active)
40 | C=C1C(=O)[C@@]23C(CC[C@@H]1[C@H]2O)[C@@]12CO[C@]3(O)[C@@H](O)[C@@H]1C(C)(C)CC[C@@H]2O (stereo not given in full) | inactive
41 | O=C1NC(=O)C(=Cc2ccc3c(c2)OC(F)(F)O3)S1 | inactive
42 | CC(=O)Nc1ccc([C@H](C)C(=O)Nc2ncc(C(C)C)s2)cc1 | inactive
43 | O=C1C(Cl)=C(NCCN2CCOCC2)C(=O)c2ncccc21 | 20.8 µM (active)
44 | CC(C)(C(=O)NCC(F)(F)C(F)(F)F)C(=O)N[C@@H]1C(=O)Nc2ccccc2-c2ccccc21 | inactive
45 | CC(=O)O[C@]1(C(C)=O)CC[C@@H]2[C@@H]3C[C@H](C)C4=CC(=O)CC[C@]4(C)[C@H]3CC[C@@]21C | inactive
